# Most compounds without a hit are left out; they make up all but 14% or so of the library.
# A350 fluor = A350 region autofluorescence. AID 590. Compound autofluorescence, 340/450 nm, Alexa 350 dye-equivalents; hits give high values. max dye-equivalent concentration, M. 11% of 59,000 active; in the data active = max dye-equivalent concentration above about 10 nM; inconclusive = mostly about 1.1 nM to 9.6 nM
# HSD17B inhib = inhibitors of human HSD17B10 dehydrogenase; Q99714; recombinant HSD17B10, NADH fluorescence kinetic; Potency, µM (titrated, usually from 57.1 µM), for the others: top-dose activity change, negative = inhibition, actives largely listed as inhibitors; 7.6% of 75,000 active; AID 893;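 note: the protocol describes HADH2 (HSD17B10) and not the HSD17B4 of the title; potency is the fitted concentration of half-maximal effect; % is set by controls: 0 for no effect and ±100 for the full control effect; nearly all actives have a fitted effect of over 70% in size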
#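 20 nM HADH2, pH 9.0 Tris/Tween; cpd preinc 15 min RT; start w/ 1 mM NAD+ + 90 uM b-hydroxybutyryl-CoA; kinetic fluor ex360/em450 q30s x 4 min; delta last-first.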
# CRE Fsk mod = CRE-bla signaling modulation under forskolin stimulation; AID 662; 2.5% of 71,000 active; Potency, µM (highest dose often 38.2 µM), without a hit: top-dose activity change, negative = inhibition, usual class: activators; CHO CRE-bla reporter (cAMP response element driving beta-lactamase), forskolin EC10, beta-lactamase ratio; active = well fitted activation curve with a large enough effect in the signal ratio, with a control signal flat, not every such curve was filed as active; inconclusive = small, poorly fitted or top-dose-only effect, or effect the other way, or a change in a side signal; the % refers to the signal ratio; note: potency is the fitted concentration of half-maximal effect; % of control where 0% means no effect
#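 Cells were plated overnight at 37 °C, exposed to compound titrations plus EC10 NKH 477 for 3 h, then given CCF4 dye for 2 h at room temperature. Blue/green (460/530 nm) ratio was converted to %Activity and AC50 values calculated.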
# HADH2 inhib = blocks human hydroxyacyl-CoA dehydrogenase type II; 3.4% of 73,000 active; recombinant HADH2, NADH fluorescence, beta-hydroxybutyryl-CoA; Potency, µM (highest dose often 57.1 µM), for inactives: at the highest dose activity change, negative = inhibition, actives largely listed as inhibitors; note: potency is the fitted concentration of half-maximal effect; % is set by controls: 0 for no effect and ±100 for the full control effect; nearly all actives have a fitted effect of over 60% in size
# Target sequence (Q99714 whole entry, looked up, one chain of several): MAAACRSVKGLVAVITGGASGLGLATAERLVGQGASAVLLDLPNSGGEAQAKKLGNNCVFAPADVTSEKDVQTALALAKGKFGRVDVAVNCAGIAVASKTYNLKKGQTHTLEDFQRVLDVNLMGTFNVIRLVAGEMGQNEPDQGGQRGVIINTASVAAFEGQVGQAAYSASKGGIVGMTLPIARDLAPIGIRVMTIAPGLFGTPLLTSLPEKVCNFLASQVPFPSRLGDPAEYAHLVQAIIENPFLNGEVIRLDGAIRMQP
#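 NADH fluorescence (ex 360/em 450 nm) read every 30 s for 4 min; activity taken as last-minus-first time point difference. Enzyme 20 nM, NAD+ 1 mM, beta-hydroxybutyryl-CoA 90 uM, pH 9.0 Tris buffer.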
# AID923 = qHTS Assay for Allosteric/Competitive Inhibitors of Caspase-1: Spectroscopic Profiling in AFC Spectral Region. compound fluorescence, AFC spectral region (405/520 nm). Potency, µM (highest dose often 57.5 µM), for the others: top-dose fluorescence increase, usual class: activators. 1.1% of 75,000 active; note: potency is the fitted concentration of half-maximal effect; 0% is about no effect
#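 Compound autofluorescence profiled at 405 nm ex/520 nm em during kinetic caspase 1 run (50 nM enzyme, 5 uM Ac-WEHD-AFC, HEPES pH 7.5, 10 mM DTT). Titration up to 57 uM; baseline from regression intercept, normalized to AFC standard curve.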
# 4-MU autofl = 4-MU region autofluorescence; AID 589; 11% of 59,000 active; max dye-equivalent concentration, M; compound autofluorescence, 340/450 nm, 4-MU equivalents; hits give high values; in the data active = max dye-equivalent concentration above about 10 nM; inconclusive = mostly about 1.1 nM to 9.6 nM
#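 Compounds in 100 mM Tris, pH 8.0, sat 15 min at room temperature before fluorescence was read at 340 nm excitation/450 nm emission; a per-plate six-point 4-MU standard curve converted signals to dye-equivalent concentration at each compound concentration.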
# * marks the source's active call; other numbers are inactive results; i = inactive; ? = inconclusive; . = not tested or not shown; [ ] = remark or other dose. Unless noted, calls come from the whole dose curve; as a rule, active = well fitted curve in the direction sought with a large enough effect; inconclusive = small, poorly fitted or top-dose-only effect, or another doubt; inactive = no such curve, though single readings can be large; an effect the other way counts as inactive or inconclusive.
SMILES,A350 fluor,HSD17B inhib,CRE Fsk mod,HADH2 inhib,AID923,4-MU autofl
COc1cc(-c2nnc(-c3ccc(N4CCOCC4)cc3)o2)cc(OC)c1OC,2.3e-07M*,10µM*,22%,224%,1%,2.3e-07M*
O=C(c1coc(=O)c(Br)c1)N1CCOCC1,1.3e-06M*,.,.,.,.,1.2e-06M*
CCC(=O)N1Cc2ccccc2-c2ccccc2C1=O,3.6e-08M*,10%,-6%,10%,1%,3.5e-08M*
Cc1ccc(-c2cc(C(F)(F)F)n3ncc(C(=O)O)c3n2)cc1,?,-11%,1%,-2%,5%,?
CCCn1c(-c2ccc(F)cc2)nc2c(NCCCN3CCCCC3C)nc(C)nc21 (stereo not drawn),.,32µM*,8%,-14%,2%,.
CC1(C)Cc2c(sc3c4nnnn4c4nnnn4c23)CO1,1.2e-08M*,.,.,.,.,?
Cc1cc(C)c(C#N)c(SCC(=O)N2CCCCC2)n1,i,-7%,10%,?,4%,i
O=C(NCCc1ccccc1)C1CCN(S(=O)(=O)c2cccc3nsnc23)CC1,i,1%,2%,8%,-1%,i
COc1cccc(Nc2ncc3nc(-c4cn(C)c5ccccc45)c(=O)n(CCC#N)c3n2)c1,i,0%,?,-8%,6%,i
c1ccc(-c2csc3ncnc(NCCN4CCOCC4)c23)cc1,i,17%,?,6%,-1%,i
COCCN1CN(S(=O)(=O)c2ccccc2)c2nc3ccccc3nc21,5.7e-08M*,?,?,13%,2%,4.5e-08M*
O=C(Nc1cccc(C(=O)Nc2ccc(S(=O)(=O)O)c3cc(S(=O)(=O)O)cc(S(=O)(=O)O)c23)c1)Nc1cccc(C(=O)Nc2ccc(S(=O)(=O)O)c3cc(S(=O)(=O)O)cc(S(=O)(=O)O)c23)c1,i,13µM*,-7%,?,-1%,i
CCOc1ccc2[nH]c(=O)c(CN(C(=O)N3CCOCC3)C3CC3)cc2c1,2.8e-07M*,?,-4%,-19%,1%,3.2e-07M*
CC1=C(CC[C@H](C)CO)O[C@@H]2C[C@@H]3[C@H]4CC[C@H]5C[C@@H](O)CC[C@]5(C)[C@@H]4CC(=O)[C@@]3(C)[C@@H]12,i,6%[11.4 µM],16%[7.6 µM],6%[11.4 µM],-2%[11.5 µM],i
CCCn1c(=S)[nH]c2cc(C(=O)N3CCCC(C(=O)OCC)C3)ccc2c1=O (stereo not drawn),6.1e-08M*,-4%,?,-6%,2%,4.9e-08M*
Cc1nc2ccccc2n1CC(O)Cn1c(C(F)(F)F)nc2ccccc21 (stereo not drawn),i,5%,-3%,6%,1%,i
CCOC(=O)CCN1C(=O)[C@H]2[C@H]3[C@H](O)[C@H](O)C/C(=N/OC/C=C(\C)CCC=C(C)C)[C@@H]3CC[C@@H]2C1=O,.,5%[11.4 µM],.,4%[11.4 µM],1%[11.5 µM],.
Cn1c(=O)c(-c2cc(F)cc(F)c2)nc2cnc(N3CCOCC3)nc21,?,14%,?,1%,12%,?
CCN(CC)CC[n+]1ccc2c(C)c3[nH]c4ccc(O)cc4c3c(C)c2c1,i,2%[11.4 µM],-1%[7.6 µM],4%[11.4 µM],-4%[11.5 µM],i
Cc1cc(C)n2c(SC/C(O)=C(\C#N)c3nc4ccccc4[nH]3)nnc2n1,i,25µM*,16%,?,2%,i
COc1ccc(S(=O)(=O)N(C)CC(=O)NCc2cccnc2)cc1C,8.7e-06M*,2%,-4%,?,1%,9.5e-06M*
COC(=O)NC(c1cccs1)C(C(C)=O)C(=O)OC (stereo not drawn),.,1%[11.4 µM],.,-14%[11.4 µM],-3%[11.5 µM],.
NC(=O)COC(=O)c1ccc(Oc2ccccc2)cc1,2.2e-08M*,-9%,5%,9%,3%,2.2e-08M*
Cc1ccc(NC(=O)CSc2nnc(-c3ccc(S(=O)(=O)N4CCOCC4)cc3)n2C)cc1,i,10%,11%,24%,0%,i
O=C(CN1CCN(c2ccccn2)CC1)NC1CCCC1,i,4%,-1%,-3%,1%,i
SMILES,A350 fluor,HSD17B inhib,CRE Fsk mod,HADH2 inhib,AID923,4-MU autofl
Cc1ccc2cc(C#N)c(NCCCNC(=O)C3CCCO3)nc2c1 (stereo not drawn),2.1e-06M*,32µM*,?,?,10%,1.1e-06M*
CC(=O)Nc1cc(CN2CCCCC2)c(O)c2ncccc12,i,1%[11.4 µM],1%[7.6 µM],-20%[11.4 µM],-4%[11.5 µM],i
Cc1nc2ccccc2c2oc(C(=O)NCc3ccc4c(c3)OCO4)cc12,.,-9%,20%,-19%,3%,.
NC(=Nc1ccccc1)NC(=O)c1nc(Cl)c(N)nc1N,3.9e-07M*,?,?,?,-1%,3.8e-07M*
CCn1cc(C(=O)NCc2cccnc2)c2cc(OC)c(OC)cc2c1=O,i,5%,5µM*,0%,0%,i
CCC(=O)Nc1cc2c(cc1C(C)=O)OCCO2,.,32µM*,21%,10%,0%,.
COc1ccc(C2C(C#N)=C(/N=C/N3CCN(C)CC3)OC3=C2C(=O)CC(C)(C)C3)cc1OC (stereo not drawn),5.7e-07M*,-4%,?,-15%,1%,6e-07M*
CCOC(=O)c1cc(C#N)c(NCc2ccccc2)nc1C,?,10µM*,?,-12%,-1%,i
COc1cc(C(=O)Nc2cccc3ncccc23)cc(OC)c1OC,5.7e-07M*,25µM*,?,-4%,1%,5.1e-07M*
c1cn(-c2ncnc3ccc(-c4ccoc4)cc23)cn1,?,3%,?,14%,4%,?
COc1cccc(N(C(=O)c2cccs2)c2nc3ccccc3s2)c1,3.8e-08M*,?,3.2µM*,186%,-1%,2.2e-08M*
COc1ccc(-c2csc3ncnc(NCCN4CCOCC4)c23)cc1,i,23%,-11%,-2%,0%,i
CC(=O)OC1CC[C@]2(C)C(CC[C@@]3(C)C2C(=O)C=C2C4C(C)C(C)CC[C@@]4(C(=O)O)CCC23C)C1(C)C (stereo partly drawn),.,-10%,.,.,0%,.
COc1cc(C2C(C#N)=C(N)OC3=C2C(=O)CC(C)(C)C3)ccc1OC(=O)N1CCOCC1 (stereo not drawn),i,1%,?,4%,1%,i
N[C@H](C(=O)O)c1ccc(C(=O)O)cc1,.,8%,?,-5%,0%,.
O=C(COc1ccc(Cl)cc1)N1CCN(c2ncccn2)CC1,i,3%,-20%,12%,0%,i
CCOc1ccc2[nH]c(=O)c(CN(CC3COCCO3)C(=O)C3CC3)cc2c1 (stereo not drawn),6.3e-07M*,4µM*,0%,10%,4%,3.9e-07M*
COc1ccc(C(c2sc3ncnn3c2O)N2CCN(c3ccccc3F)CC2)cc1OC (stereo not drawn),.,-8%,?,-5%,0%,.
O=C(NCCCO)c1ccc2[nH]c3ccccc3c2c1,i,32µM*,6%,?,-2%,i
COC(=O)c1ccc(C(NC(=O)OCc2ccccc2)/C(C)=C/[C@@H](C)C(=O)N[C@@H](CO)Cc2ccccc2)cc1 (stereo partly drawn),.,3%,-10%,-4%,4%,.

# From PubChem
